This is part of a sample that, as a whole, favours compounds with a hit. Of some 83,000 tested, about 20% had one in any assay.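 For each line, cells grew in 96-well plates with the test compound present at a single concentration for 48 hours.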 The source made the active and inactive calls. How the source made its calls: active means growth percent below 10; inactive means the rest.
Key:
Assay in all cases: NCI-60 one-dose screen, 48 h (100 = growth as untreated, 0 = no growth, -100 = all killed)
Details in all cases: 10 µM unless noted
HCT-15 colon = system: HCT-15 colon
HT29 colon = system: HT29 colon
SNB-75 CNS = system: SNB-75 CNS
SNB-19 CNS = system: SNB-19 CNS
U251 CNS = system: U251 CNS
PC-3 prostate = system: PC-3 prostate
SK-MEL-5 melanoma = system: SK-MEL-5 melanoma
UACC-62 melanoma = system: UACC-62 melanoma
LOX IMVI melanoma = system: LOX IMVI melanoma
SK-MEL-28 melanoma = system: SK-MEL-28 melanoma

Measured: growth

COc1cc(C(C)=C(c2ccc(OCCN(C)C)cc2)c2ccc(OCCN(C)C)cc2)ccc1F
inactive: HCT-15 colon 101% | HT29 colon 108% | SNB-75 CNS 100% | SNB-19 CNS 98.2% | U251 CNS 106% | PC-3 prostate 110% | SK-MEL-5 melanoma 96.6% | UACC-62 melanoma 97.8% | LOX IMVI melanoma 95.3% | SK-MEL-28 melanoma 109%

N#Cc1c(-c2ccc(Br)cc2)cc(-c2c[nH]c3ccccc23)nc1N
inactive: HCT-15 colon 16.8% | HT29 colon 27.4% | SNB-75 CNS 37.9% | SNB-19 CNS 66.1% | U251 CNS 52.6% | PC-3 prostate 55.2% | SK-MEL-5 melanoma 58.9% | UACC-62 melanoma 64.9% | LOX IMVI melanoma 28.7% | SK-MEL-28 melanoma 59.3%

CN1CC[C@@H]2[C@@]3(C)CC[C@H](O)C(C)(C)[C@@H]3CC[C@@]2(C)[C@]2(C)CC[C@@]3(CO)CCC(C)(C)C[C@@H]3C12 (stereo not given in full)
inactive: HCT-15 colon 72.7% | HT29 colon 40.3% | SNB-75 CNS 87.7% | SNB-19 CNS 94.5% | U251 CNS 73.9% | PC-3 prostate 79.6% | SK-MEL-5 melanoma 95.6% | UACC-62 melanoma 93% | LOX IMVI melanoma 84.8% | SK-MEL-28 melanoma 88%

O=C(CSc1cc[n+](CCCCO)c2ccccc12)n1ccc2ccccc21
inactive: HCT-15 colon 104% | HT29 colon 103% | SNB-75 CNS 96.1% | SNB-19 CNS 100% | U251 CNS 96.3% | PC-3 prostate 97.6% | SK-MEL-5 melanoma 98.7% | UACC-62 melanoma 93.5% | LOX IMVI melanoma 103% | SK-MEL-28 melanoma 110%

Cc1ncn(-c2ccc(/C=N/Nc3ccnc4cc(Cl)ccc34)cc2)c1C
active: HCT-15 colon -59.4% | HT29 colon -77.5% | SNB-75 CNS -24.2% | U251 CNS -81.7% | PC-3 prostate -21.3% | SK-MEL-5 melanoma -19.7% | UACC-62 melanoma -74.4% | LOX IMVI melanoma -88.9% | SK-MEL-28 melanoma -79.3%
inactive: SNB-19 CNS 42.3%

Cc1ccc(S(=O)(=O)NCCCNc2nc(Nc3ccc(N4CCN(C)CC4)cc3)nc3ccsc23)cc1
inactive: SNB-75 CNS 88.5% | SNB-19 CNS 58.7% | PC-3 prostate 63.5%
active: HCT-15 colon 3% | HT29 colon -61.8% | U251 CNS 6.58% | SK-MEL-5 melanoma -84.1% | UACC-62 melanoma -48.3% | LOX IMVI melanoma -77.6% | SK-MEL-28 melanoma -84.5%

O=C(CCl)Nc1ccc(NC(=O)c2cc(Cl)ccc2O)c(Cl)c1
inactive: HCT-15 colon 25.9% | HT29 colon 64.6% | SNB-75 CNS 77.1% | SNB-19 CNS 80% | U251 CNS 42.8% | PC-3 prostate 87.1% | SK-MEL-5 melanoma 57.8% | UACC-62 melanoma 56.4% | SK-MEL-28 melanoma 88.5%
active: LOX IMVI melanoma -88.1%

Cc1ccccc1Nc1nc(SC(C)C)nc(-c2ccccc2)c1C#N
inactive: HCT-15 colon 58.2% | HT29 colon 53.2% | SNB-75 CNS 101% | SNB-19 CNS 19.9% | U251 CNS 33.8% | PC-3 prostate 80.8% | SK-MEL-5 melanoma 85.2% | UACC-62 melanoma 92.3% | LOX IMVI melanoma 10.5% | SK-MEL-28 melanoma 87.3%

C=C(C=O)[C@@H]1CC[C@]2(C(=O)O)CC[C@]3(C)C(CC[C@@H]4[C@@](C)(CCC#N)[C@H](C(=C)C=O)CC[C@]43C)[C@@H]12 (stereo not given in full)
active: HCT-15 colon 4.88% | HT29 colon 0.538% | U251 CNS 5.39% | LOX IMVI melanoma -81.7% | SK-MEL-28 melanoma -5.57%
inactive: SNB-75 CNS 59% | SNB-19 CNS 62.7% | PC-3 prostate 30.3% | SK-MEL-5 melanoma 26.3% | UACC-62 melanoma 30.9%

O=S1SC(c2ccccc2)=NN1c1cc(F)cc(F)c1 (stereo not given)
inactive: HCT-15 colon 28.7% | HT29 colon 98.9% | SNB-75 CNS 74.9% | SNB-19 CNS 49.8% | U251 CNS 20.3% | PC-3 prostate 13.3% | SK-MEL-5 melanoma 50.4% | UACC-62 melanoma 29.1% | LOX IMVI melanoma 38.1% | SK-MEL-28 melanoma 46.4%

C=C(C)[C@@H]1CC[C@]2(C(=O)NC3CCCCC3)CC[C@]3(C)[C@H](CC[C@@H]4[C@@]5(C)CC[C@H](N)C(C)(C)[C@@H]5CC[C@]43C)[C@@H]12
active: LOX IMVI melanoma -75.1%
inactive: HCT-15 colon 39% | HT29 colon 71.8% | SNB-75 CNS 83.9% | SNB-19 CNS 103% | U251 CNS 88.8% | PC-3 prostate 72.8% | SK-MEL-5 melanoma 92.7% | UACC-62 melanoma 104% | SK-MEL-28 melanoma 109%

COc1ccc2c(c1)c(-c1nc(N)nnc1-c1c[nH]c3ccccc13)cn2C
inactive: HCT-15 colon 22.9% | HT29 colon 14.5% | SNB-19 CNS 31.5% | U251 CNS 24.6% | PC-3 prostate 43.4% | SK-MEL-5 melanoma 26% | UACC-62 melanoma 26.1% | LOX IMVI melanoma 33.1% | SK-MEL-28 melanoma 54.5%
active: SNB-75 CNS -11.9%

O=C(CSc1nnc(-c2cccs2)n1-c1ccccc1)Nc1ccccc1F
inactive: HCT-15 colon 52.7% | HT29 colon 75.1% | SNB-75 CNS 84.4% | SNB-19 CNS 83.2% | U251 CNS 89.3% | PC-3 prostate 93.3% | SK-MEL-5 melanoma 91.2% | UACC-62 melanoma 57.7% | LOX IMVI melanoma 78.9% | SK-MEL-28 melanoma 81.1%
